± gives the standard deviation.
Assays:
Test in all cases: peptide microarray binding signal (635 nm), min-max normalized on array (fraction of array maximum); higher = stronger binding
Settings in all cases: peptide region: Unmod H4 variant
[1] = molecular target: T1, HaloTag-ATRX ADD domain (163-292)
T1 chain: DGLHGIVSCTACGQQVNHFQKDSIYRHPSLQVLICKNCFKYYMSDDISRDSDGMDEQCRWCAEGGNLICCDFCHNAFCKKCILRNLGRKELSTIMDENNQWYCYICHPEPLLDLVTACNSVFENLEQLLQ
Method in brief: (§1)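 Histone 13-mer peptide–cellulose conjugates were printed in triplicate on nitrocellulose with a Cy3 tracer, then blocked overnight at 4°C. Arrays were probed for 1 h at 4°C with biotin-labelled HaloTag reader fusions (10 nM to 1 μM) plus streptavidin-Alexa Fluor 647, or with rabbit histone antibodies (1:10,000 to 1:2,000) plus anti-rabbit Alexa 647. An Axon GenePix 4000B scanned 635 nm for signal and 532 nm for misprints. Binding signal is the triplicate-spot mean intensity, min-max scaled per library.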

[2] = molecular target: HaloTag-ING2 PHD (mouse Ing2 200-280)
Method in brief: as §1

[3] = molecular target: anti-H3K4me3 antibody ab8580
Method in brief: as §1

[4] = molecular target: anti-H3K9me3 antibody ab8898
Method in brief: as §1

[5] = binder concentration: 1:2,000 dilution
[6] = binder concentration: 1:10,000 dilution

## IRDAVTYTEHAKR [Unmod H4 variant I R D A V T Y T E H A K R]
[1]; binder concentration: 50 nM
  peptide microarray binding signal: 0.0385 ± 0.0035
[1]; binder concentration: 500 nM
  peptide microarray binding signal: 0.0711 ± 0.01
[2]; binder concentration: 10 nM
  peptide microarray binding signal: 0.0251 ± 0.0019
[2]; binder concentration: 100 nM
  peptide microarray binding signal: 0.0444 ± 0.0047
[3]; [5]
  peptide microarray binding signal: 0.00429 ± 0.00052
[3]; [6]
  peptide microarray binding signal: 0.00913 ± 0.0018
[4]; [5]
  peptide microarray binding signal: 0.00497 ± 9e-05
[4]; [6]
  peptide microarray binding signal: 0.00577 ± 8e-05

## AKRKTVTAMDVVY [Unmod H4 variant A K R K T V T A M D V V Y]
[1]; binder concentration: 50 nM
  peptide microarray binding signal: 0.00693 ± 0.00037
[1]; binder concentration: 500 nM
  peptide microarray binding signal: 0.0206 ± 0.0015
[2]; binder concentration: 10 nM
  peptide microarray binding signal: 0.00609 ± 0.00018
[2]; binder concentration: 100 nM
  peptide microarray binding signal: 0.0129 ± 0.0003
[3]; [5]
  peptide microarray binding signal: 0.00104 ± 3.5e-05
[3]; [6]
  peptide microarray binding signal: 0.001484 ± 1.4e-05
[4]; [5]
  peptide microarray binding signal: 0.000604 ± 2e-05
[4]; [6]
  peptide microarray binding signal: 0.00104 ± 1.1e-05

## GVLKVFLENVIRD [Unmod H4 variant G V L K V F L E N V I R D]
[1]; binder concentration: 50 nM
  peptide microarray binding signal: 0.00223 ± 6.3e-05
[1]; binder concentration: 500 nM
  peptide microarray binding signal: 0.00281 ± 0.00014
[2]; binder concentration: 10 nM
  peptide microarray binding signal: 0.00388 ± 0.00015
[2]; binder concentration: 100 nM
  peptide microarray binding signal: 0.00269 ± 6.7e-05
[3]; [5]
  peptide microarray binding signal: 0.00174 ± 0.00026
[3]; [6]
  peptide microarray binding signal: 0.00097 ± 2e-05
[4]; [5]
  peptide microarray binding signal: 0.00125 ± 0.00016
[4]; [6]
  peptide microarray binding signal: 0.00098

## TYTEHAKRKTVTA [Unmod H4 variant T Y T E H A K R K T V T A]
[1]; binder concentration: 50 nM
  peptide microarray binding signal: 0.0167 ± 0.0088
[1]; binder concentration: 500 nM
  peptide microarray binding signal: 0.0332 ± 0.0014
[2]; binder concentration: 10 nM
  peptide microarray binding signal: 0.00901 ± 0.00035
[2]; binder concentration: 100 nM
  peptide microarray binding signal: 0.0293 ± 0.0034
[3]; [5]
  peptide microarray binding signal: 0.00155 ± 0.00011
[3]; [6]
  peptide microarray binding signal: 0.0024 ± 0.00014
[4]; [5]
  peptide microarray binding signal: 0.00104 ± 3.8e-05
[4]; [6]
  peptide microarray binding signal: 0.00202 ± 8.6e-05

## FLENVIRDAVTYT [Unmod H4 variant F L E N V I R D A V T Y T]
[1]; binder concentration: 50 nM
  peptide microarray binding signal: 0.0144 ± 0.0008
[1]; binder concentration: 500 nM
  peptide microarray binding signal: 0.0404 ± 0.01
[2]; binder concentration: 10 nM
  peptide microarray binding signal: 0.00901 ± 0.0012
[2]; binder concentration: 100 nM
  peptide microarray binding signal: 0.0294 ± 0.011
[3]; [5]
  peptide microarray binding signal: 0.00381 ± 0.00074
[3]; [6]
  peptide microarray binding signal: 0.00519 ± 0.00068
[4]; [5]
  peptide microarray binding signal: 0.00331 ± 0.00056
[4]; [6]
  peptide microarray binding signal: 0.0034 ± 0.00025
